Results on five compounds are retold here after PubChem BioAssay (NCATS).

Assay [1] concerns the target Cytochrome P450 1A2 (Homo sapiens) (UniProt P05177). The assay can be described thus: p450-cyp1a2 (AID 410; calls by dose curve; note: potency is the fitted concentration of half-maximal effect). Summed up:
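Luminescent readout of luciferin formed from Luciferin-ME by human CYP1A2; data normalized against complete inhibition by 57 uM furafylline. Enzyme 20nM, substrate 100uM at Km, 100mM KPO4 buffer, 60 min reaction at room temperature.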

The target in assay [2] is Glucocorticoid receptor (Homo sapiens) (UniProt P04150). The assay can be described thus: GR-GFP Redistribution (AID 450;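 active = compounds whose dose series gives a full or clear partial fitted curve of increased nuclear translocation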; note: potency is the fitted concentration of half-maximal effect). The conditions noted are these: U2OS GR-GFP nuclear translocation, laser cytometry, 2 h.
Chain of Glucocorticoid receptor (Homo sapiens) (P04150 whole entry, looked up): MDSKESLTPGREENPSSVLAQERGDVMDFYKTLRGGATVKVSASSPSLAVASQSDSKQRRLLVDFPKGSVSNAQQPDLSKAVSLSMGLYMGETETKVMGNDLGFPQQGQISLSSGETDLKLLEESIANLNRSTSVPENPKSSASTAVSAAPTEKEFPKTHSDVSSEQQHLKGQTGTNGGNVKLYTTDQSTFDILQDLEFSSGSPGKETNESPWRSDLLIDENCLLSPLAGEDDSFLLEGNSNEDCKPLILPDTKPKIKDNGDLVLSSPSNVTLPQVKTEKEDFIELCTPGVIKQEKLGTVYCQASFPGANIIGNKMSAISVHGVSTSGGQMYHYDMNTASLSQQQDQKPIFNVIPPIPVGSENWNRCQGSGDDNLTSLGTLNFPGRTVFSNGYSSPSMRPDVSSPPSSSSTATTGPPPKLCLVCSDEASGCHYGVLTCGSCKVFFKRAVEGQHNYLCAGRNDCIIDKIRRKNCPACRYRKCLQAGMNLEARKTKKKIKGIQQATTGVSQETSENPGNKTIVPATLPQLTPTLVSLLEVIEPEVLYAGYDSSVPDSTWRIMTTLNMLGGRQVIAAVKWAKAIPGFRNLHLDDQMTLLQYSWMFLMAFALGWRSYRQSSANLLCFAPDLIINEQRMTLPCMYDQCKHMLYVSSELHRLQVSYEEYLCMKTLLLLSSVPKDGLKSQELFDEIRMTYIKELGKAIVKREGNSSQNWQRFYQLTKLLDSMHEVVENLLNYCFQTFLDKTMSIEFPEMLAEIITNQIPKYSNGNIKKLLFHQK
Assay [3] shares this target. As to the kind of experiment: GR-EFC Redistribution (AID 451; calls by dose curve; note: potency is the fitted concentration of half-maximal effect). As to conditions: CHO-K1 GR-EFC translocation, beta-gal luminescence, 2 h. A digest of the protocol:
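CHO-K1 cells expressing nuclear EA and GR-ED fragments of b-gal; compounds titrated up to 46 uM final, 2 h at 37 C. GR nuclear translocation read as complemented b-gal luminescence after 1 h RT detection.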

In assay [4] the target is Mitogen-activated protein kinase 10 (Mus musculus) (UniProt Q61831). As to the kind of experiment: JNK3 AlphaScreen Assay (AID 530; active = well fitted curve in either direction with a large enough effect, not every such curve was filed as active;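 note: kinase came from lysate of stimulated human HepG2 cells; signal reports phosphorylation of biotinylated GST-cJun 1-79 at Ser73 with 10 µM ATP; % is set by controls: 0 for no effect and ±100 for the full control effect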). Summed up:
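Pre-activated (IL-1β/TNFα) JNK3 in HepG2 lysates phosphorylates biotin-GST-cJun(1-79), 10 uM ATP; anti-phospho-cJun(Ser73) AlphaScreen read at room temperature, pH 7.6 Tris buffer. Compounds pre-incubated 15 min as titrations.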
A general note: Alpha assays give light when donor and acceptor beads are brought close together.

Assay [5] addresses 3',5'-cyclic-AMP phosphodiesterase 4B (Homo sapiens) (UniProt Q07343). As to the kind of experiment: qHTS Assay for Inhibitors of PDE-IV (AID 607; active = well fitted activation curve with a large enough effect in the main read-out, with a control signal flat, not every such curve was filed as active; note: % of control where 0% means no effect). Summed up: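 Cell-based read-out of cAMP via a modified cyclic nucleotide-gated channel and membrane potential dye (535/590 nm) in HEK293 cells expressing PDE4 endogenously. Compounds tested up to 22.9 uM final; 100 uM RO 20-1724 reference.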

A short description of assay [6]: qHTS Assay for Lipid Storage Modulators (AID 1519; calls by dose curve). The conditions noted are these: Drosophila S3 cells, BODIPY lipid droplet/cell ratio, laser cytometry, cells loaded with oleic acid. Summed up:
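Cells seeded at 5,000 per well were treated with compounds over a concentration series and loaded with oleic acid (400 uM, as added). Lipid droplet fluorescence (488 nm excitation, 500-530 nm channel) was read by laser-scanning cytometry and normalized to 20 uM Triacsin C.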
(In general: Quantitative high-throughput screening tests each substance at several concentrations.)

In assay [7] the target is ATP-dependent 6-phosphofructokinase (Trypanosoma brucei brucei) (UniProt O15648). As to the kind of experiment: qHTS Assay to Find Inhibitors of T. brucei phosphofructokinase: hit validation (AID 492961). Note: % is set by controls: 0 for no effect and ±100 for the full control effect. Summed up:
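Luminescence from ADP-Glo reports ADP generated as T. brucei PFK (1.25 nM) phosphorylates 0.5 mM fructose-6-phosphate using 0.1 mM ATP. Reactions ran 45 min at room temperature, pH 8.0.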

Assay [8] addresses Ubiquitin carboxyl-terminal hydrolase 1 (Homo sapiens) (UniProt O94782). The assay can be described thus: Inhibitors of USP1/UAF1: Pilot qHTS (AID 504865).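 Note: rhodamine fluorescence freed from ubiquitin-rhodamine substrate followed over time; top concentration of the series differs between compounds; % is set by controls: 0 for no effect and ±100 for the full control effect; nearly all actives have a fitted effect of over 35% in size.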 A digest of the protocol:
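In 50mM HEPES pH 7.8 containing 0.5mM EDTA, 1mM TCEP, 0.1 mg/ml BSA and 0.01% Tween-20, 1nM USP1/UAF1 is exposed to compound for 15 min, then Ub-Rho (150nM final) is added and fluorescence is read over time.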

Assay [9] addresses Luciferin 4-monooxygenase (Photinus pyralis) (UniProt P08659). As to the kind of experiment: Biochemical firefly luciferase enzyme assay for NPC (AID 624030).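 Note: purified P. pyralis luciferase at 10 nM with luciferin and ATP substrate; 0% = DMSO and -100% = full luciferase inhibition by PTC124 control; nearly all actives have a fitted effect of over 70% in size.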 A digest of the protocol: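 Purified P. pyralis luciferase at 10 nM in 50 mM Tris Acetate (final), luminescence read within 5 minutes of enzyme addition to compounds. Activity normalised to PTC124 versus DMSO; concentration-response curves classed by r2, magnitude and activity.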

Assay [10] in a line: qHTS profiling for inhibitors of Plasmodium falciparum proliferation (AID 504749).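 Note: 0% = DMSO vehicle and full inhibition = artemisinin control; nearly all actives have a fitted effect of over 60% in size.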 As to conditions: P. falciparum in erythrocytes, SYBR Green DNA, 72 h. A digest of the protocol:
(§1)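 P. falciparum-infected erythrocytes (0.3% parasitemia, 2.5% hematocrit) incubated with compound 72 h at 37 C, 5% CO2. Parasite DNA detected by SYBR Green after lysis, overnight at room temperature; normalised to 0.29 uM artemisinin and DMSO.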

The subject of the next assay is AS120. The assay is described as above. As to conditions: P. falciparum in erythrocytes, SYBR Green DNA, 72 h; series mostly up to 28.7 µM. Summed up: as §1
The test system of another assay is CP201. The assay is described as above. As to conditions: P. falciparum in erythrocytes, SYBR Green DNA, 72 h; series mostly up to 12.8 µM. Summed up:
as §1

Another assay has as its system CP238. The assay is described as above. The conditions noted are these: P. falciparum in erythrocytes, SYBR Green DNA, 72 h; series mostly up to 12.8 µM. Summed up:
as §1

A further assay relates to CP262. The description is as above. As to conditions: P. falciparum in erythrocytes, SYBR Green DNA, 72 h; series mostly up to 12.8 µM. Summed up:
as §1

The next assay deals with CP265. The assay is described as above. As to conditions: P. falciparum in erythrocytes, SYBR Green DNA, 72 h; series mostly up to 12.8 µM. A digest of the protocol:
as §1

For the next assay, the system named is FAB9. The description is as above. The conditions noted are these: P. falciparum in erythrocytes, SYBR Green DNA, 72 h; series mostly up to 12.8 µM. A digest of the protocol: as §1
A further assay has as its system JCK. The assay is described as above. As to conditions: P. falciparum in erythrocytes, SYBR Green DNA, 72 h; series mostly up to 12.8 µM. A digest of the protocol: as §1
Assay [11] is described as follows: AP1 Signaling Pathway (AID 357; active = well fitted curve in either direction with a large enough effect, not every such curve was filed as active;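 note: ME-180 reporter cells stimulated with EGF at its EC50 level; % is set by controls: 0 for no effect and ±100 for the full control effect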). The conditions noted are these: ME-180 AP-1-bla reporter, EGF-induced, beta-lactamase ratio, 5 h. A digest of the protocol: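 First, ME-180 AP-1-bla cells were cultured overnight at 37 °C in low-serum Opti-MEM. Next, titrated compounds with EC50 EGF were incubated 5 hours. Finally, CCF4 was added for 2.5 hours and the 460/530 nm ratio recorded.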

Assay [12] can be described thus: NFAT Signaling Pathway (AID 444; active = well fitted curve in either direction with a large enough effect, not every such curve was filed as active;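 note: carbachol stimulus at about its EC50 of 1 µM final; % is set by controls: 0 for no effect and ±100 for the full control effect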). The conditions noted are these: Jurkat NFAT-bla M1, carbachol, beta-lactamase ratio, 5 h. Summed up: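 Jurkat cells with NFAT-driven β-lactamase reporter and co-expressed M1 receptor, stimulated with carbachol (final 1 uM, ~EC50), compound titration, 5 h at 37 °C. CCF4 loaded 1 h at RT; 460/530 nm ratio gave %activity and AC50.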

Assay [13] can be described thus: Stat Signaling Pathway (AID 446; active = well fitted curve in either direction with a large enough effect, not every such curve was filed as active). As to conditions: ME-180 SIE beta-lactamase reporter, IL-6 stimulated, 5 h. Summed up: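 Reporter line: ME-180 cervical carcinoma, SIE-beta-lactamase. Treatment: compound with 40 pM IL-6, 5 hrs, 37 C, in low-serum OPTI-MEM with 10 mM HEPES pH 7.3. Detection: 460/530 nm fluorescence.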
Where [14] appears, read: measured here: cell count channel max response.
[15] abbreviates: measured here: lipid channel max response.
Where [16] appears, read: at 7.69 µM (top of the series) unless noted.
The mark [17] stands for this setting: at 12.8 µM (top of the series), parasite line A.
Where [18] appears, read: at 12.8 µM (top of the series), parasite line B.

Where “and” joins values, the source holds several entries; their conditions need not be identical. Identical values can stand only once. Inconclusive results are not listed. Calls of active or inactive are those of the source. Unless noted, calls come from the whole dose curve; as a rule, active = well fitted curve in the direction sought with a large enough effect; inconclusive = small, poorly fitted or top-dose-only effect, or another doubt; inactive = no such curve, though single readings can be large; an effect the other way counts as inactive or inconclusive. Some results are limits rather than exact numbers.

Chain of Cytochrome P450 1A2 (Homo sapiens) (P05177 whole entry, looked up): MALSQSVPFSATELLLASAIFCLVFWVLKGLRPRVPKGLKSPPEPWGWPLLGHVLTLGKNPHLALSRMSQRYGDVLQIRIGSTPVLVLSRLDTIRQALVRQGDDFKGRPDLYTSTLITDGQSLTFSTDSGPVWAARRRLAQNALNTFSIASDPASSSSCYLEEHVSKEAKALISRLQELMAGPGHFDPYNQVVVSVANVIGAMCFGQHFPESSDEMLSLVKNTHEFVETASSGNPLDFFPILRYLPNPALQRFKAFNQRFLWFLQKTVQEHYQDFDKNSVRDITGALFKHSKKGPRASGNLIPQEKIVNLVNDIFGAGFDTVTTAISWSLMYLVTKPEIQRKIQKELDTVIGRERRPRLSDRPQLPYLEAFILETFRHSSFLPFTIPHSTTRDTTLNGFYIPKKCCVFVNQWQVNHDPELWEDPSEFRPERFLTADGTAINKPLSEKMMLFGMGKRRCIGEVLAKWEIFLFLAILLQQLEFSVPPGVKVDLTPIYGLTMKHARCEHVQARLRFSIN
Chain of Luciferin 4-monooxygenase (Photinus pyralis) (P08659 whole entry, looked up): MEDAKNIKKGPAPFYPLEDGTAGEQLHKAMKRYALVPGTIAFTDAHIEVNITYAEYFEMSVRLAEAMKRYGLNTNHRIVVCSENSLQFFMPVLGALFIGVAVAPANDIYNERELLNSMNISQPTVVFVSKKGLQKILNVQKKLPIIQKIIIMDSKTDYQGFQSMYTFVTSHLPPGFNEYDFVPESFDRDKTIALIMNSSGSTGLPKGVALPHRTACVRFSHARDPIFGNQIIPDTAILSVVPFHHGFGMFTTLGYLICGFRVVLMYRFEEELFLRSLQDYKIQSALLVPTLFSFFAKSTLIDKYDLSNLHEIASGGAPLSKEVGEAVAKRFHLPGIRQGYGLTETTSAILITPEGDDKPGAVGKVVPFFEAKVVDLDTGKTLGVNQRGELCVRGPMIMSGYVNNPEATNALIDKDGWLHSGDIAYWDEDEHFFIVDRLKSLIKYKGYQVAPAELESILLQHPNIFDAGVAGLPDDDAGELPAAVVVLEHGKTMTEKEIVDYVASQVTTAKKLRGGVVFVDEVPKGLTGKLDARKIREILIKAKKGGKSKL
Chain of Ubiquitin carboxyl-terminal hydrolase 1 (Homo sapiens) (O94782 whole entry, looked up): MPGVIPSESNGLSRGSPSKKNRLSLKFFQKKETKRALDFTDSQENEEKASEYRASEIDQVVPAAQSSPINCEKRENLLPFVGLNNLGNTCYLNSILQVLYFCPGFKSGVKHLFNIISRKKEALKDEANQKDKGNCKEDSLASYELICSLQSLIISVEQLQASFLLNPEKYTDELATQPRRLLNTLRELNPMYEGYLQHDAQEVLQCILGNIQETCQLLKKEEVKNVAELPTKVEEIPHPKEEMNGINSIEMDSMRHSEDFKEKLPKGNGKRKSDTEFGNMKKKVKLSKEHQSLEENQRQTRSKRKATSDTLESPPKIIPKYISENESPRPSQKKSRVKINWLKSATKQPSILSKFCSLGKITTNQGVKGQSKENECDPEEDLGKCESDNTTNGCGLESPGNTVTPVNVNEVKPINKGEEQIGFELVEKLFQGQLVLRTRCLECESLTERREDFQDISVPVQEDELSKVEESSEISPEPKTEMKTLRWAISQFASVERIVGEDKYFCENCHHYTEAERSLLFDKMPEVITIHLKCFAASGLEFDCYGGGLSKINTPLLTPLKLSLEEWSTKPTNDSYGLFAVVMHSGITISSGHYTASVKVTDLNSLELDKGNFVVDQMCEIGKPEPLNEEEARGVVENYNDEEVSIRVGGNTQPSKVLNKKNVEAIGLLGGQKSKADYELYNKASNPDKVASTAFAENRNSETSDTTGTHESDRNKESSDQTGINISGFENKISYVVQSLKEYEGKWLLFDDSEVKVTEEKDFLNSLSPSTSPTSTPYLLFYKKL
Chain of 3',5'-cyclic-AMP phosphodiesterase 4B (Homo sapiens) (Q07343 whole entry, looked up): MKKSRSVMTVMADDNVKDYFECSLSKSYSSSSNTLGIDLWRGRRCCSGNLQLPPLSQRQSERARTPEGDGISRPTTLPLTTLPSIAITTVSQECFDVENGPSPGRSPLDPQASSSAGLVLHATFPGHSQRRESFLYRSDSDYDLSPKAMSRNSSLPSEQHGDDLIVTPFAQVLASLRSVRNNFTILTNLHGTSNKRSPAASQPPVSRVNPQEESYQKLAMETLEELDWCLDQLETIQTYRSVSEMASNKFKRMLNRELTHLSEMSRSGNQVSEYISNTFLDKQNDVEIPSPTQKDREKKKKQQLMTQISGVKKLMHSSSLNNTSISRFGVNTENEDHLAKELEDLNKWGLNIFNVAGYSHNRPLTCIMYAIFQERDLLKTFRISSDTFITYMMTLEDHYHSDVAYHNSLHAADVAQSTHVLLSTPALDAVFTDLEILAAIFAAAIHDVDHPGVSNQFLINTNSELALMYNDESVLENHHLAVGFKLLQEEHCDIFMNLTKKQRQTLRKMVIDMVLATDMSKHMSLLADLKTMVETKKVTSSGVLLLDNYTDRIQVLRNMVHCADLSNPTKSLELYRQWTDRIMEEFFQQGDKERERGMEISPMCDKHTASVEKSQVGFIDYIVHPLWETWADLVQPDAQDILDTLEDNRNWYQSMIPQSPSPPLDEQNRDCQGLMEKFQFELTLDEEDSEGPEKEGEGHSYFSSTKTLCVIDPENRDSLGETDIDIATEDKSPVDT
Chain of ATP-dependent 6-phosphofructokinase (Trypanosoma brucei brucei) (O15648 whole entry, looked up): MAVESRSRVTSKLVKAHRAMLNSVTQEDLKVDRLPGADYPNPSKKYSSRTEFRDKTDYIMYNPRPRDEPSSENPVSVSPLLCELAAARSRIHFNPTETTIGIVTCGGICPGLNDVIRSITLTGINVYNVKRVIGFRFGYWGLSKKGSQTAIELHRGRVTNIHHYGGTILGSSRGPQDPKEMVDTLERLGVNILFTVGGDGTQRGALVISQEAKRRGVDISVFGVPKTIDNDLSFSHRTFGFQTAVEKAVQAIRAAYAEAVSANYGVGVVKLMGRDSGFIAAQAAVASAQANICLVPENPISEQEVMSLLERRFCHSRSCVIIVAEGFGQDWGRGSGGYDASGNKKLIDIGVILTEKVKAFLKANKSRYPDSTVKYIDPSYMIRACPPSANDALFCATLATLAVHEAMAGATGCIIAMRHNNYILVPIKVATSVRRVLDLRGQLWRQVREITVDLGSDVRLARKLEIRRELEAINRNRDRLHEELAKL

Turning to `CC1(C)Oc2ccc(C#N)cc2[C@H](N2CCCC2=O)[C@H]1O`, the results for the Potency in assay [1], in assay [2] and in [3] were 10 µM (active), > 46 µM (inactive) and > 46 µM (inactive), respectively. In addition, the Potency entry (in assay [4]; in [5]; in assay [8]; with AS120; in the assay on CP201; in the assay on CP238) was “inactive” throughout. The Potency result with CP262, with CP265, with FAB9 and in the assay with JCK was “inactive” each time. Also, in assay [6] (at 57.5 µM (top of the series)), the activity change, negative = inhibition is 0.0468% (inactive) and 5.32% (inactive). In addition, the max response is 5.79% and -0.997% in assay [6] (setting [14]); 6.51% and -0.942% in assay [6] (setting [15]). Also, the compound was classed as inactive in [7] and in assay [9]. Also, the activity, negative = inhibition is 10.2% (inactive) in assay [10] (at 28.7 µM (top of the series), parasite line A) and 9.46% (inactive) in assay [10] (at 28.7 µM (top of the series), parasite line B).

Regarding `C[N+]1(C)CCC[C@@H](OC(=O)C(O)(c2ccccc2)c2ccccc2)C1`, the figures for the activity change, negative = inhibition in assay [11] (setting [16]), in assay [12] (setting [16]) and in assay [6] (at 25.7 µM (top of the series)) were 3.62% [at 17.2 µM] (inactive), -62.4% [at 17.2 µM] (active) and -3.46% (inactive), respectively. Besides, the Potency entry (in assay [1]; in assay [4]; in assay [5]; in assay [8]; in the assay on AS120; in the assay with CP201) was “inactive” each time. Besides, the Potency result in the assay on CP238, in the assay with CP262, in the assay on CP265, in the assay with FAB9 and in the assay on JCK was “inactive” in each case. Besides, the activity, negative = inhibition is 11.2% [at 17.2 µM] (inactive) in [13] (setting [16]), 9.41% (inactive) in [10] (setting [17]) and 6.69% (inactive) in assay [10] (setting [18]). Further, in assay [3], the Potency is > 20.6 µM (inactive). The max response is -12.3% in [6] (setting [14]) and -16.2% in assay [6] (setting [15]). Further, the compound was classed as inactive in assay [7] and in [9].

On to `C[C@@H](C(=O)O)c1cccc(C(=O)c2ccccc2)c1`, for which the activity change, negative = inhibition was 5.98% (inactive) in assay [11] (at 17.2 µM (top of the series)), 9.29% (inactive) in assay [11] (at 38 µM (top of the series)), 5.64% (inactive) in [12] (at 17.2 µM (top of the series)) and 19.5% (inactive) in [12] (at 38 µM (top of the series)). For the same compound, the results for the activity, negative = inhibition in [13] (at 17.2 µM (top of the series)) and in assay [13] (at 38 µM (top of the series)) were 6.92% (inactive) and 4.82% (inactive), respectively. The Potency result in assay [4], in [5] and in assay [8] was “inactive” in each case. For the same compound, the call in assay [7] and in [9] was inactive.

`CS(=O)(=O)N1CCC[C@@]2(CCN(c3ccncc3)C2)C1`: the figures for the activity change, negative = inhibition in assay [11] (setting [16]), in assay [12] (setting [16]) and in assay [6] (at 57.5 µM (top of the series)) were -3.38% (inactive), -25.4% (inactive) and -0.375% (inactive), respectively. For the same compound, the Potency entry in assay [1], in [4] and in [5] was “inactive” throughout. Also, in [13] (setting [16]), the activity, negative = inhibition is 1.56% (inactive). The Potency in [3] is > 46 µM (inactive). Moreover, the max response in assay [6] (setting [14]) is -15.6%; in assay [6] (setting [15]) it was -16.3%.

For `COc1c(O)cc2c(c1O)[C@@H]1O[C@@H](CO)[C@@H](O)[C@@H](O)[C@@H]1OC2=O`, the Potency result (in [1]; in assay [4]; in [5]; in assay [8]; with AS120; in the assay with CP201) was “inactive” throughout. In addition, the Potency result with CP238, in the assay with CP262, in the assay on CP265, with FAB9 and in the assay on JCK was “inactive” throughout. The activity change, negative = inhibition in assay [12] (setting [16]) is 4.01% [at 17.2 µM] (inactive); in assay [6] (at 25.7 µM (top of the series)) it was -2.39% (inactive). For the same compound, the activity, negative = inhibition in assay [13] (setting [16]) was -7.81% [at 17.2 µM] (inactive); in assay [10] (setting [17]), 5.83% (inactive); in assay [10] (setting [18]) it was 11.9% (inactive). Also, the Potency in [2] and in assay [3] was > 20.6 µM (inactive) in each case. In addition, the max response is -8.82% in assay [6] (setting [14]) and -7.08% in assay [6] (setting [15]). The call in assay [7] and in [9] was inactive.
